# About 17,000 (5.5%) of roughly 310,000 compounds were called active. Inconclusive results (about 11%) are left out. The call rests on the fitted dose curve; in most records, active means well fitted inhibition curve with a large enough effect; inconclusive means small, poorly fitted or top-dose-only effect, or effect the other way; inactive means no such curve, though single readings can be large or run the other way. Only a selection was taken, and actives are over-represented in it overall.
# Target: Nuclear receptor ROR-gamma (Mus musculus) (UniProt P51450)
# Assay: qHTS for inhibitors of ROR gamma transcriptional activity; further: nearly all actives have a fitted effect of over 60% in size
# Conditions: Drosophila S2 Gal4-RORgamma UAS-luciferase reporter, 20 h; series mostly up to 53.6 µM; activity change, negative = inhibition: at the top concentration
# How it was run: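 A Gal4/UAS one-hybrid system in insect cells: metallothionein-promoter Gal4–ROR gamma fusion plus Photinus luciferase reporter. Copper sulfate 700 uM final, 20 hr ambient incubation, luminescent detection after 10 min with reagent.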
# On the % scale 0 is the no-effect control and ±100 the full control effect; potency means the concentration at half of the fitted maximal effect.
# Sequence of Nuclear receptor ROR-gamma (Mus musculus) (P51450 whole entry, looked up): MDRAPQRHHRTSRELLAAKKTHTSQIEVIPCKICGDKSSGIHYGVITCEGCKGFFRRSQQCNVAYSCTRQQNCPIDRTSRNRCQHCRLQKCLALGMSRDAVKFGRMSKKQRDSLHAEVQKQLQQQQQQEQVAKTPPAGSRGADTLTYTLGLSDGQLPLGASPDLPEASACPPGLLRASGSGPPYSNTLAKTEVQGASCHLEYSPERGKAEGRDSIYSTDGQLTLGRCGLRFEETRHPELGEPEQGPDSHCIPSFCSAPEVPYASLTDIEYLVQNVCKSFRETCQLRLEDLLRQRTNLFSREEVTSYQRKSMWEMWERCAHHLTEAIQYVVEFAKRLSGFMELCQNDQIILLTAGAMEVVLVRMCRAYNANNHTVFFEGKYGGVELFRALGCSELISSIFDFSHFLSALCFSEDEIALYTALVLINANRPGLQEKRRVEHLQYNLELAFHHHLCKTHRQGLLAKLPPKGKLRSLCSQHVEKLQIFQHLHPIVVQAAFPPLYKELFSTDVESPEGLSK
Compound,"activity change, negative = inhibition",Potency
O=C(Nn1cnc2ccccc2c1=O)c1ccccc1,12.3% (inactive),
COc1ccc(N(CC(=O)N2CCOCC2)S(=O)(=O)c2ccccc2)cc1Cl,-7.47% (inactive),
Cc1[nH]c(C)c(S(=O)(=O)N2CCN(c3cccc(C(F)(F)F)c3)CC2)c1C(=O)N1CCCC1,-17.9% (inactive),
CCS(=O)(=O)NCCc1ccc(OC)c(OC)c1,,11.2 µM (active)
CC(=O)Nc1ccc(-c2nc3ccccc3o2)cc1,-26.3% (inactive),
CCN1CCN(c2cc3nc(C)n(Cc4ccccc4)c(=O)c3cc2NC(=O)c2ccccc2F)CC1,,11.2 µM (active)
COc1ccc(C(=O)N2CCCN(C)CC2)c(OC)c1,21.7% (inactive),
C=C1CCN(C(CC(C)C)C(=O)N2CCOCC2)S(=O)(=O)c2ccccc21 (stereo not drawn),7.59% (inactive),
O=C(Nc1ccccc1)C1CC(=O)n2c(nc3ccccc32)N1 (stereo not drawn),-22% (inactive),
CSc1ccc(NC(=O)/C=C/C(=O)O)cc1,,0.0794 µM (active)
CC(=O)N1CCSc2ccc(S(=O)(=O)N3CCC(C)CC3)cc21,13.9% (inactive),
COC(=O)Nc1ccc(S(=O)(=O)Nc2cc(OC)nc(OC)n2)cc1,6.6% (inactive),
O=C(c1ccc(Cl)cc1)n1cnc2ccccc21,-14.8% (inactive),
CCSc1nc2sc3c(c2c(=O)n1-c1ccc(C)cc1)CCN(C)C3,-4.38% (inactive),
COc1ccc(Cn2c(=O)cc(C)[nH]c2=S)cc1,,11.2 µM (active)
O=C(NC(Cc1ccccc1)C(=O)O)/C(=C\c1ccccc1)NC(=O)c1ccco1 (stereo not drawn),-19.7% (inactive),
Cc1ccc(C)c(N2CCN(S(=O)(=O)c3c(C)[nH]c(C)c3C(=O)N3CCCC3)CC2)c1,1.12% (inactive),
Cc1ccc(/C=C2/SC(=S)N(CCC(=O)NCCCN3CCOCC3)C2=O)cc1,28.6% (inactive),
O=C(NCc1cccc(Cl)c1)C1CCC(=O)N(C2CC2)C1 (stereo not drawn),1.36% (inactive),
O=C(Nc1cc(-c2nc3ncccc3o2)ccc1Cl)c1ccco1,-6.29% (inactive),
Cc1ccc(NC2CCCN(C(=O)CCc3cn[nH]c3)C2)cc1C (stereo not drawn),14.3% (inactive),
Cc1cccc(C(=O)Nc2nnc(S(=O)(=O)N3CCCCCC3)s2)c1,16.9% (inactive),
CCOc1c(Cl)cc(/C=N/O)cc1OC,-16.7% (inactive),
CCN(C(=O)C1CCCN(c2nc(-c3ccc(OC)cc3)no2)C1)c1ccc(OC)cc1 (stereo not drawn),38.9% (inactive),
O=C(Cn1ncc2c3ccccc3n(Cc3ccccc3)c2c1=O)NCCCN1CCOCC1,-2.33% (inactive),
CCOC(=O)c1c(NC(=O)CCl)sc(C(=O)N(CC)CC)c1C,,20 µM (active)

Compound,"activity change, negative = inhibition",Potency
CCCNC(=O)C(=O)Nc1cc2c3c(c1)CCC(=O)N3CCC2,-25.3% (inactive),
CN(C(=O)CN1C(=O)/C(=C/c2ccc(Cl)cc2)SC1=S)C1CCS(=O)(=O)C1 (stereo not drawn),-12.4% (inactive),
O=C(Nc1cccc(Cl)c1N1CCOCC1)c1cccnc1,-5.72% (inactive),
N#CC1=C(SCc2ccccc2)NC(=O)C(C#N)C12CCCC2 (stereo not drawn),26.7% [at 0.365 µM] (inactive),
O=C(Nc1nnc(-c2ccc(Cl)cc2)o1)c1ccccc1Br,,2.51 µM (active)
C=CCOc1c(CNn2cn[nH]c2=S)cccc1OC,,11.2 µM (active)
Nc1nonc1-n1nnc(C(=O)N/N=C/c2c[nH]c3ccccc23)c1-c1ccccc1,3.13% (inactive),
Cc1cccc(N2CCN(C(C)C(=O)N3CCc4ccccc43)CC2)c1C (stereo not drawn),-0.135% (inactive),
CCOC(=O)c1cc2c(nc1NC(=S)Nc1ccccc1)CC(C)(CC)OC2 (stereo not drawn),,3.55 µM (active)
O=C(CNC(=O)c1cccnc1)N/N=C/c1cc(Br)c(O)c(Br)c1,-21.6% (inactive),
COc1ccc2oc(=N)c(C(=O)Nc3ccc(Br)cc3)cc2c1,-1.56% (inactive),
Nc1nnn(CC(=O)N/N=C/c2ccccc2)n1,4.37% (inactive),
COc1ccc(CSc2nnnn2-c2ccc(C(=O)O)cc2)cc1,14.9% (inactive),
N#C/C(=C(/O)COC(=O)COc1ccc(Cl)cc1)c1nc2ccccc2[nH]1,,8.91 µM (active)
COCCNC(=S)N(CCc1c(C)[nH]c2ccc(C)cc12)Cc1cccnc1,5.98% (inactive),
CN(Cc1ccccn1)Cc1nc(-c2ccc(Cl)cc2)no1,-8.55% (inactive),
CCC(=O)c1cn(CCOc2ccccc2OC)c2ccccc12,-12.4% [at 1.91 µM] (inactive),
CCOc1ccccc1-c1nc(CN2CCC(C(=O)N3CCOCC3)CC2)c(C)o1,-0.916% (inactive),
O=C(COc1ccc(Cl)cc1)NCCS(=O)(=O)N1CCN(c2ccc(F)cc2)CC1,23.4% (inactive),
COc1ccc(S(=O)(=O)/N=C2\C=C(NS(=O)(=O)c3ccccc3)C(=O)c3ccccc32)cc1,-36.9% (inactive),
Cc1ccccc1CNC(=O)CCC(=O)N1Cc2ccccc2Oc2ncccc21,4.13% (inactive),
Cc1ccc(OCc2cc(C(=O)N(C)CCc3ccccc3)no2)cc1C,-4.2% (inactive),
CCOc1ccc(C(C(=O)NC2CCCC2)N(C(=O)c2snc(C(N)=O)c2N)C2CCCC2)cc1 (stereo not drawn),0.98% (inactive),
O=C(O)COc1ccc(/C=N/O)cc1Br,-9.27% (inactive),
CCOC(=O)Cn1c(SC)nc2sc3c(c2c1=O)CC(C)(C)OC3,5.51% (inactive),
COc1ccc(CN(C)C(=O)Cc2c[nH]c3ccccc23)c(OC)c1OC,41% (inactive),

Compound,"activity change, negative = inhibition",Potency
CC1CCN(CC(O)COc2ccc(C(=O)c3ccccc3)cc2)CC1 (stereo not drawn),-4.49% (inactive),
CCCCN1C(=O)/C(=C2/Sc3ccc(Cl)cc3N2CC)SC1=S,1.27% (inactive),
S=C(NCCC1=CCCCC1)Nc1ccccc1,,1.78 µM (active)
COc1cccc(NC(=O)N2CCC(NC(=O)C(Cc3cccc(C)c3)NC(C)=O)CC2)c1 (stereo not drawn),-5.25% (inactive),
Brc1cc(/C=N/n2cnnc2)oc1Br,37.3% (inactive),
CCOc1ccc(N/C(N)=N/c2nc(C)c(C)c(=O)[nH]2)cc1,0.457% (inactive),
O=C(Nc1ccccc1-c1ccccc1)c1ccccc1[N+](=O)[O-],10.8% (inactive),
CCOc1ccccc1NC(=S)N1CCN(c2cccc(C)c2C)CC1,,6.31 µM (active)
COC(=O)c1ccc(NC(=S)Nc2cccc(C)n2)cc1,,2 µM (active)
Cc1c2cnn(CC(=O)NCc3ccccn3)c(=O)c2c(C)n1Cc1ccc(Cl)cc1,4.88% (inactive),
CCn1ccnc1CN1CCCC(C(=O)c2ccc3c4c(cccc24)CC3)C1 (stereo not drawn),,1.26 µM (active)
CSc1ncccc1C(=O)NCc1ccccc1Cl,-1.28% (inactive),
Cc1ccc(C)c(N2CCN(C(=O)Cn3ncn4cccc4c3=O)CC2)c1,1.67% (inactive),
CC(CC(=O)O)CC(=O)NNC(=O)c1cccc(Br)c1 (stereo not drawn),-2.71% (inactive),
CCc1nnc(NC(=O)c2nc3nccc(C)n3n2)s1,-5.51% (inactive),
COCCNC(=O)CN(Cc1ccco1)C(=O)CCC(=O)Nc1nccs1,-1.62% (inactive),
C#CCN(N(C)c1ncc(C(F)(F)F)cc1Cl)S(=O)(=O)c1ccc2ccccc2c1,-20.3% (inactive),
O=C1/C(=C/c2ccc(F)cc2)SC(=S)N1CCCC(=O)N1CCCCC1CCO (stereo not drawn),1.78% (inactive),
CCn1nnnc1SCC(=O)Nc1ccc(N(C)C)cc1,-2.16% (inactive),
COc1cc(/C=N/NC(=O)c2ccc(N3CCCC3=O)cc2)ccc1O,,inactive
CCOc1ccccc1NC(=O)CCc1nnc2ccc(NCc3ccco3)nn12,0.872% (inactive),
O=C(Cc1cccs1)N/N=C/c1ccc(OCc2ccccc2)cc1,43.6% (inactive),
COc1ccccc1NC(=O)/C=C/C(N)=O,,4.47 µM (active)
CN(CC1CCCO1)S(=O)(=O)c1ccc(C(=O)Nc2ccc(F)cc2)cc1 (stereo not drawn),17.2% (inactive),
CCC1=NN(C(=O)Cc2ccc([N+](=O)[O-])cc2)C(O)(c2ccc(Br)cc2)C1 (stereo not drawn),,11.2 µM (active)
CC(C)Oc1ccc(Cc2n[nH]c(=S)n2Cc2ccccc2)cc1Cl,,3.98 µM (active)

Compound,"activity change, negative = inhibition",Potency
CC(C)CC(CCc1ccccc1)OS(N)(=O)=O (stereo not drawn),19.3% (inactive),
COc1cccc2c(C)c(C(=O)O)[nH]c12,,2 µM (active)
CCOc1ncccc1C(=O)OCc1cn2cc(Cl)ccc2n1,21.2% (inactive),
COc1cc(NS(=O)(=O)c2ccc(NC(=S)NC(=O)c3ccccc3)cc2)nc(OC)n1,43.1% (inactive),
O=S(=O)(Cc1cc(Cl)nc(-c2cccnc2)n1)c1ccccc1,23.2% (inactive),
CCOCCCNc1nc(-c2ccccc2)nc2ccccc12,24.9% [at 1.91 µM] (inactive),
COc1ccc(-c2nc3ccccc3n2CCC(C)C)cc1OC,,11.2 µM (active)
CC(NC(=S)Nc1ccc(S(N)(=O)=O)cc1)c1ccc2c(c1)OCO2 (stereo not drawn),23.8% (inactive),
O=C(Nc1cccnc1)c1cc(Cl)ccc1Cl,-7.73% (inactive),
O=C1C(=O)N(CC2COc3ccccc3O2)c2ccccc21 (stereo not drawn),-0.423% (inactive),
COc1ccc(/C=N/NC(=O)Nc2ccc3nsnc3c2)c(OC)c1,-0.124% (inactive),
COc1ccc(NC(=S)NCC2CCN(c3ccc(OC)cc3)C2)cc1 (stereo not drawn),,3.16 µM (active)
CSc1ccc(/C=N\NC(=O)COc2ccc(Cl)cc2Br)cc1,-30.3% (inactive),
CC(C)c1ccc(NC(=S)NNc2ccc(Cl)c(C(=O)O)c2)cc1,-2.28% (inactive),
COc1ccc(N(C(=O)c2snc(C(N)=O)c2N)C(C(=O)NC2CCCC2)c2ccco2)cc1OC (stereo not drawn),17.3% (inactive),
COc1ccc(C(=O)Nc2c(N)nc(SCC(=O)Nc3ccc(C(C)=O)cc3)[nH]c2=O)cc1,-19.8% (inactive),
Cc1cccc(C(=O)NCCCN(C)CCCNC(=O)c2cccc(C)c2)c1,-5.29% (inactive),
Cc1cccc(NC(=S)Nc2ccc3cn[nH]c3c2)c1,-20.5% (inactive),
CCOc1ccccc1NS(=O)(=O)c1c[nH]c(C(=O)OC)c1,-1.36% (inactive),
CC(=O)Oc1ccc(-c2cccc(C(=O)N3CCCCC3)c2)cc1,25.1% (inactive),
Cc1c(Cl)c([N+](=O)[O-])nn1CC(=O)NCCCN1CCOCC1,4.93% (inactive),
COc1ccc(CNc2nc3c(c(=O)[nH]c(=O)n3C)n2Cc2ccccc2)cc1,8.46% (inactive),
C=CCc1cccc(/C=N/NC(=O)COc2ccc(-n3cnnn3)cc2)c1O,,8.91 µM (active)
CC(=O)c1c(C)oc2ccc(NS(=O)(=O)c3ccccc3)cc12,13.9% (inactive),
CCOc1cc2[nH]c(=S)n(Cc3ccc(C(=O)NCCOC)cc3)c(=O)c2cc1OCC,-43.7% (inactive),

# Source: PubChem BioAssay AID2551 (National Center for Advancing Translational Sciences (NCATS), 2010)
